PrPC surface inh – inhibitors of human cell surface prion protein PrPC, primary screen, cell-based, TR-FRET; Major prion protein (Homo sapiens), P04156; TR-FRET read-out; inhibition, % at 13.8 µM; 370,000 compounds, 0.43% hits; in the data active = inhibition above about 24%; also: 0% = median of the test wells and 100% = reference compound wells
Sa RN4220 lethal – growth inhibition of S. aureus RN4220, primary screen, OD600; 330,000 compounds, 0.33% hits; 16 h; inhibition, % (no concentration beside the values); in the data active = inhibition above about 85%;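 also: plate controls were untreated cells for no effect and reference antibiotic for full effect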
PfHsp40 yeast – rescue of yeast from PfHsp40 toxicity, primary screen, S. cerevisiae, ATP luminescence; growth rescue, % at 12.5 µM; 340,000 compounds, 0.68% hits; S. cerevisiae expressing PfHsp40, growth rescue; in the data active = growth rescue above about 28%, passing the limit was not always enough;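 also: yeast W303a lacking pdr1 and pdr3 grown in galactose medium; growth measured after three days at 30 °C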
Sa ugtP lethal – growth inhibition of ugtP-null S. aureus, primary screen, RN4220 ugtP deletion, OD600; 16 h; 330,000 compounds, 0.54% hits; growth inhibition, % (test concentration not listed); in the data active = growth inhibition above about 68%;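 also: plate controls were untreated wells for no effect and antibiotic for full effect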
VHR inh abs – VHR1 phosphatase inhibitors, primary screen, biochemical, absorbance, uHTS. Dual specificity protein phosphatase 3 (Homo sapiens), P51452. recombinant VHR phosphatase, pNPP absorbance. inhibition, % at 13.3 µM. 290,000 compounds, 0.52% hits. AID 1654, 2009; in the data active = inhibition above about 50%
Target sequence (P51452 whole entry, looked up): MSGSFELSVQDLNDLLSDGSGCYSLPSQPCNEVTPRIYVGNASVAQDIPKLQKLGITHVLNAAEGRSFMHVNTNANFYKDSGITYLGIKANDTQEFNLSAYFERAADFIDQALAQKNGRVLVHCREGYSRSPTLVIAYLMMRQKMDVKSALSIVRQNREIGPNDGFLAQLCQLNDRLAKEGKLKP
An asterisk follows results filed as active; / = no result shown. A selection: hits, their analogues and other compounds. The true share with any hit is near 1.8%.

SMILES | PrPC surface inh | Sa RN4220 lethal | PfHsp40 yeast | Sa ugtP lethal | VHR inh abs
Brc1ccccc1C=NNc1nc2ccccc2o1 | / | -3.6 | / | -0.6 | /
O=[N+]([O-])c1ccccc1C=Nn1c(-c2cccnc2)n[nH]c1=S | / | -7.1 | / | 9.3 | /
Cc1ccc(/C=N/c2sc3c(c2C#N)CCCCC3)o1 | 1.0 | / | 2.6 | / | 32.5
CC(=O)Nc1nc(C)c(C(C)=O)s1 | 6.7 | 5.6 | -1.1 | 0.1 | 7.3
CCCCC(=O)Nc1cccc(C(=O)NN=Cc2ccc(OC)cc2OC)c1 | / | 2.8 | / | 11.7 | /
Cc1ccc(CN2C(CC3CCCCC3)COCCS2(=O)=O)cc1 (centres undefined) | / | 5.8 | / | 15.3 | /
CC=CC(=O)N1CC2(CC(c3cccc(NC(=O)C(C)=CC)c3)=NO2)CC1C(N)=O (centres undefined) | / | 0.1 | / | -0.6 | /
COC(=O)Cc1cc(=O)n(-c2ccccc2)[nH]1 | -3.7 | 1.7 | 51.2* | 1.6 | -0.2
CCC(C)NC(=O)c1ccc(CSCc2ccccc2Cl)o1 (centres undefined) | -3.3 | 3.1 | -1.5 | 0.5 | -7.6
CC(C)=C[C@@H]1C[C@H](C)[C@H]2CC[C@H](C)c3c(O)c(O)c(C)c1c32 | 4.5 | / | 0.6 | / | /
CCc1ccc(Nc2ccc3nonc3c2[N+](=O)[O-])cc1 | -13.5 | -1.3 | -1.6 | -5.3 | /
COc1ccc2nc(N3C(=O)CNC3=S)sc2c1 | 2.8 | / | 32.1* | / | -11.7
CCN1CCCC1CNC(=O)c1cn(CC)c2ccc(S(=O)(=O)N3CCCCCC3)cc2c1=O (centres undefined) | / | -17.3 | / | -6.7 | -7.3
CCN(CC)CCOC(=O)c1ccc(NC(=O)C2(c3ccccc3)CCCC2)cc1 | -0.2 | 2.4 | 1.5 | -1.4 | 54.4*
O=C(CNC(=O)c1cccc(Cl)c1)Nc1ccc(Br)cc1C(=O)c1ccccc1 | 3.5 | 0.3 | 35.6* | -14.3 | -3.8
CC(=O)N1c2c(cc(Br)cc2S(=O)(=O)N2CCN(c3ccccn3)CC2)CC1C (centres undefined) | 7.3 | 1.7 | 52.5* | -0.3 | 17.5
CCNC(=O)CCSc1nc2cc(Cl)ccc2o1 | 9.2 | -9.9 | 110.8* | -4.8 | -0.1
CC1=CC(=O)C(C(C)C)=C/C1=N/OS(=O)(=O)c1ccccc1 | -4.2 | / | 346.1* | / | -14.2
COCC(=O)Oc1c(S(=O)(=O)c2ccc(C)cc2)c(C)nn1-c1ccccc1 | -1.4 | 6.5 | 157.3* | 14.2 | 27.1
COc1ccc(C2CC(=O)C=C(c3ccc(O)cc3)C2)cc1OC (centres undefined) | / | 7.9 | / | -7.3 | /
O=C(NCCC(=O)N1CCCCCCC1)c1ccc(Br)cc1 | 4.4 | -1.6 | 70.1* | 3.1 | /
O=C(Cn1sc2ccccc2c1=O)NC12CC3CC(CC(C3)C1)C2 | / | 105.9* | 3.4 | 100.6* | 10.4
Cc1cc(C)n(-c2ccc(N3CCOCC3)nn2)n1 | -7.7 | -5.7 | 36.1* | 5.0 | -16.1
Cc1ccc(CON=CC2=C(Cl)c3ccccc3CC2)cc1 | / | -5.6 | / | 95.2* | /
COc1cccc(/C=N/Nc2nc3ccccc3n3cnnc23)c1 | -8.0 | / | -0.9 | / | 51.3*
SMILES | PrPC surface inh | Sa RN4220 lethal | PfHsp40 yeast | Sa ugtP lethal | VHR inh abs
Cc1nc(-c2cccc(NC(=O)COc3ccc(Cl)cc3)c2)cs1 | 10.6 | 24.3 | 55.5* | 1.8 | 37.7
CCOC(=O)c1c(S(=O)(=O)Nc2ccc(C)cn2)c(C)n(C)c1C | 3.1 | 2.0 | -0.6 | 4.7 | 51.2*
O=C1CSC(=NN=Cc2cccs2)N1Cc1ccc(F)cc1 | / | 2.6 | / | 2.7 | /
COC(=O)COc1ccc(C)cc1-n1nc2ccccc2n1 | 14.8 | 4.7 | 43.6* | 3.7 | 15.1
CCC1(CC)Cc2ccccc2-c2nc(NN)[nH]c(=O)c21 | -0.5 | 11.5 | 0.3 | 13.0 | 24.9
Cc1cc(C)c2c(N)c(C(=O)c3ccc(Br)cc3)oc2n1 | -1.6 | 92.8* | 4.6 | 81.4 | 16.2
c1ccc(Nc2scc(-c3ccccc3)[n+]2Cc2ccco2)cc1 | 4.2 | -6.5 | -0.5 | 22.4 | 22.2
NC(=NOC(=O)c1ccc(Cl)cc1)c1ncc([N+](=O)[O-])s1 | / | 5.1 | / | 10.1 | /
O=C(CCl)c1ccc2c(c1)CCN2C(=O)C1CC1 | / | / | / | / | -5.2
O=C(CCSc1nnc(-c2ccncc2)o1)Nc1ccc(Cl)cc1 | 13.3 | 3.7 | 197.0* | -0.4 | 35.8
COC(=O)C1=C(C)N(Cc2ccccc2)C(=O)NC1c1ccc(Br)cc1 (centres undefined) | / | 2.9 | / | 10.9 | /
O=c1[nH]c(C2CCN(S(=O)(=O)c3ccc(S(=O)(=O)NC4CC4)cc3)CC2)nc2c1nnn2Cc1ccc(F)cc1 | -0.2 | 0.1 | 1.8 | 15.0 | 59.1*
COc1ccc(-c2nnc(NC(=O)c3ccc(S(=O)(=O)N4CCCc5ccccc54)cc3)o2)cc1 | / | 97.8* | -2.2 | 99.9* | 15.4
COC(=O)C1=C(C(=O)OC)C2Nc3ccccc3[C@@]23CC(C(=O)OC)N(C(=O)CC(C)C)C3=N1 (some centres undefined) | / | -0.3 | / | -10.5 | /
CSc1ccc(C2=CC(=O)CC(c3ccc(Cl)cc3)C2)cc1 (centres undefined) | / | -4.9 | / | 10.6 | /
COc1ccc(CNC(=O)c2ccccc2[N+](=O)[O-])cc1 | / | 6.3 | -1.7 | -3.7 | 20.2
CC1CN(C(C)CO)C(=O)Cc2cc(NS(=O)(=O)c3cccs3)ccc2OC1CN(C)S(=O)(=O)c1cn(C)cn1 (centres undefined) | / | 1.7 | / | 5.3 | /
Cc1ccc(NC(=O)CSc2ccc(-c3ccccn3)nn2)cc1 | 5.1 | 2.5 | 103.4* | 6.9 | 2.3
Cc1cc(OC(C)C(=O)NCCCN2CCOCC2)ccc1Cl (centres undefined) | -1.1 | -3.5 | 0.1 | -3.7 | 50.2*
CN(C)C1C(=O)C(C(N)=O)=C(O)[C@@]2(O)C(=O)C3=C(O)c4c(O)cccc4[C@@](C)(O)C3CC12 (some centres undefined) | / | 100.5* | / | 100.0* | /
COC(=O)[C@@]1(Cc2ccc(F)cc2)C2c3cc(C(=O)N(C)C)n(Cc4c(CO)[nH]cc(C)c4=O)c3CC2CN1C(=O)c1ccccc1 (some centres undefined) | / | 0.3 | / | -9.8 | /
C=Cc1cc(OC)c2c(c1)c(=O)oc1c2cc(OC)c2c(O)ccc(C3OC(C)C(O)C(C)(O)C3O)c21 (centres undefined) | 31.2* | / | 5.5 | / | /
O=C(N/N=C/c1cc([N+](=O)[O-])ccc1N1CCNCC1)c1ccc([N+](=O)[O-])cc1 | -36.9 | / | -0.3 | / | 52.1*
O=C(NCCCN1CCCCC1)c1ccc(CS(=O)c2ccc(F)cc2)o1 (centres undefined) | 3.6 | 1.5 | 1.5 | 5.8 | 52.5*
CCOc1cc(S(=O)(=O)NC2CCCCC2)ccc1F | 1.4 | 6.3 | 88.9* | -3.1 | -12.9
Clc1ccc(-c2n[nH]c3c2CCC3)cc1Cl | 2.6 | 10.7 | 241.1* | 7.9 | 15.1
CSc1sc(C(=O)O)c2c1C(=O)CC(C)(C)C2 | -3.1 | -1.7 | -0.8 | -2.1 | /

From PubChem
